Positions count from the first letter of the chain named.

The text below walks through data of publication PMC11006913.

The target in the first test is T1, SIX6 (Homo sapiens, UniProt O95475 114-200).
T1 sequence: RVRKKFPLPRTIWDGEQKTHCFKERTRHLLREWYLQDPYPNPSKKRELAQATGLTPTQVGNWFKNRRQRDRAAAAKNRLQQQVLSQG
Briefly: PBM; 200 nM protein, PBS. As to conditions: dsDNA, one strand shown.
In the case of CCCCGCAG, the binding signal was 8.96 upbm affinity estimate (log intensity, higher = more binding, comparable within an allelic series).

For the sequence CAGTGGCC, the binding signal is 8.95 upbm affinity estimate (log intensity, higher = more binding, comparable within an allelic series).

On to AGGTGGGC, for which the binding signal is 8.91 upbm affinity estimate (log intensity, higher = more binding, comparable within an allelic series).

For AGCGGCGC, the binding signal was 8.72 upbm affinity estimate (log intensity, higher = more binding, comparable within an allelic series).

As to AAGATATC, the binding signal was 10.9 upbm affinity estimate (log intensity, higher = more binding, comparable within an allelic series).

Consider GTATCAAA, for which the binding signal is 11.2 upbm affinity estimate (log intensity, higher = more binding, comparable within an allelic series).

Regarding TGTATCAA, the binding signal was 11.1 upbm affinity estimate (log intensity, higher = more binding, comparable within an allelic series).

Turning to CCGCCAGC, the binding signal was 9.05 upbm affinity estimate (log intensity, higher = more binding, comparable within an allelic series).

GCGCTGCC: the binding signal was 8.71 upbm affinity estimate (log intensity, higher = more binding, comparable within an allelic series).

As for CGTATCAC, the binding signal is 11 upbm affinity estimate (log intensity, higher = more binding, comparable within an allelic series).

In the case of CATGATCA, the binding signal is 10.3 upbm affinity estimate (log intensity, higher = more binding, comparable within an allelic series).

Regarding ATATACAC, the binding signal was 10.9 upbm affinity estimate (log intensity, higher = more binding, comparable within an allelic series).

Consider CAGTATCA, for which the binding signal is 10.9 upbm affinity estimate (log intensity, higher = more binding, comparable within an allelic series).

As for AGTATCAC, the binding signal was 11 upbm affinity estimate (log intensity, higher = more binding, comparable within an allelic series).

For GCAGTGGC, the binding signal is 8.98 upbm affinity estimate (log intensity, higher = more binding, comparable within an allelic series).

Turning to GATGATAC, the binding signal was 11.1 upbm affinity estimate (log intensity, higher = more binding, comparable within an allelic series).

With GCCGCGGC, the binding signal is 9 upbm affinity estimate (log intensity, higher = more binding, comparable within an allelic series).

With GATATCAC, the binding signal is 11.1 upbm affinity estimate (log intensity, higher = more binding, comparable within an allelic series).

For GTGTATCA, the binding signal is 11.3 upbm affinity estimate (log intensity, higher = more binding, comparable within an allelic series).

For AGCGGTGG, the binding signal is 9.06 upbm affinity estimate (log intensity, higher = more binding, comparable within an allelic series).

Another test has as its target T2, SIX6 (Homo sapiens, UniProt O95475 114-200, T165I).
T2 sequence: T1 sequence with T52I
Description: PBM; 200 nM protein, PBS. The note with it: dsDNA, one strand shown.
Take CGGTATCA: the binding signal was 11 upbm affinity estimate (log intensity, higher = more binding, comparable within an allelic series).

As for AGCGGGCC, the binding signal was 8.98 upbm affinity estimate (log intensity, higher = more binding, comparable within an allelic series).

As to GGCCCCGA, the binding signal is 8.84 upbm affinity estimate (log intensity, higher = more binding, comparable within an allelic series).

For the sequence GGCGACCC, the binding signal is 9.02 upbm affinity estimate (log intensity, higher = more binding, comparable within an allelic series).

AGGGCCCG: the binding signal was 8.9 upbm affinity estimate (log intensity, higher = more binding, comparable within an allelic series).

Consider ACGGGCGG, for which the binding signal is 8.98 upbm affinity estimate (log intensity, higher = more binding, comparable within an allelic series).

As to ATGATACC, the binding signal is 11.3 upbm affinity estimate (log intensity, higher = more binding, comparable within an allelic series).

On to TGATACCA, for which the binding signal is 11.1 upbm affinity estimate (log intensity, higher = more binding, comparable within an allelic series).

On to AGTATATC, for which the binding signal is 10.9 upbm affinity estimate (log intensity, higher = more binding, comparable within an allelic series).

On to GCCAGTCC, for which the binding signal was 8.85 upbm affinity estimate (log intensity, higher = more binding, comparable within an allelic series).

With ATATCCCC, the binding signal was 10.9 upbm affinity estimate (log intensity, higher = more binding, comparable within an allelic series).

CCAGTGCG: the binding signal is 8.95 upbm affinity estimate (log intensity, higher = more binding, comparable within an allelic series).

As for GGCGCCCA, the binding signal is 8.73 upbm affinity estimate (log intensity, higher = more binding, comparable within an allelic series).

In the case of ACCGCGCC, the binding signal is 8.84 upbm affinity estimate (log intensity, higher = more binding, comparable within an allelic series).

For GGCGGACC, the binding signal was 8.89 upbm affinity estimate (log intensity, higher = more binding, comparable within an allelic series).

CGCAACCG: the binding signal was 9.15 upbm affinity estimate (log intensity, higher = more binding, comparable within an allelic series).

Consider AGCTCCGC, for which the binding signal was 9.01 upbm affinity estimate (log intensity, higher = more binding, comparable within an allelic series).

Regarding AGTGTATC, the binding signal is 10.9 upbm affinity estimate (log intensity, higher = more binding, comparable within an allelic series).

Turning to GGCCGGAA, the binding signal was 8.95 upbm affinity estimate (log intensity, higher = more binding, comparable within an allelic series).

Take CGCAGCGC: the binding signal is 9.02 upbm affinity estimate (log intensity, higher = more binding, comparable within an allelic series).

For the sequence CCCCGCAG, the binding signal is 8.97 upbm affinity estimate (log intensity, higher = more binding, comparable within an allelic series).

As to CAGTGGCC, the binding signal was 8.94 upbm affinity estimate (log intensity, higher = more binding, comparable within an allelic series).

In the case of AGGTGGGC, the binding signal was 8.94 upbm affinity estimate (log intensity, higher = more binding, comparable within an allelic series).

As to AGCGGCGC, the binding signal is 8.83 upbm affinity estimate (log intensity, higher = more binding, comparable within an allelic series).

Turning to AAGATATC, the binding signal is 10.9 upbm affinity estimate (log intensity, higher = more binding, comparable within an allelic series).

For GTATCAAA, the binding signal was 11.2 upbm affinity estimate (log intensity, higher = more binding, comparable within an allelic series).

For the sequence TGTATCAA, the binding signal was 11.1 upbm affinity estimate (log intensity, higher = more binding, comparable within an allelic series).

With CCGCCAGC, the binding signal is 9.03 upbm affinity estimate (log intensity, higher = more binding, comparable within an allelic series).

As for GCGCTGCC, the binding signal is 8.78 upbm affinity estimate (log intensity, higher = more binding, comparable within an allelic series).

Regarding CGTATCAC, the binding signal was 11.1 upbm affinity estimate (log intensity, higher = more binding, comparable within an allelic series).

In the case of CATGATCA, the binding signal is 10.2 upbm affinity estimate (log intensity, higher = more binding, comparable within an allelic series).

With ATATACAC, the binding signal was 10.9 upbm affinity estimate (log intensity, higher = more binding, comparable within an allelic series).

As to CAGTATCA, the binding signal is 10.9 upbm affinity estimate (log intensity, higher = more binding, comparable within an allelic series).

As for AGTATCAC, the binding signal was 11 upbm affinity estimate (log intensity, higher = more binding, comparable within an allelic series).

Take GCAGTGGC: the binding signal was 8.94 upbm affinity estimate (log intensity, higher = more binding, comparable within an allelic series).

Regarding GATGATAC, the binding signal was 11.1 upbm affinity estimate (log intensity, higher = more binding, comparable within an allelic series).

As to GCCGCGGC, the binding signal is 8.83 upbm affinity estimate (log intensity, higher = more binding, comparable within an allelic series).

Regarding GATATCAC, the binding signal was 11.1 upbm affinity estimate (log intensity, higher = more binding, comparable within an allelic series).

GTGTATCA: the binding signal is 11.2 upbm affinity estimate (log intensity, higher = more binding, comparable within an allelic series).

Regarding AGCGGTGG, the binding signal was 8.95 upbm affinity estimate (log intensity, higher = more binding, comparable within an allelic series).
